Screen size: about 2,100 compounds; about 760 (36%) were called active. A selection follows. Values without a mark were called inactive.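 The calls were made as follows: active = thallium-flux fluorescence traces judged by eye to show enhanced or reduced glutamate response, manual score 1 or -1, so both directions (some results past the limit were not filed as active); inactive = the rest, including fluorescent or raised-baseline compounds.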

In PubChem BioAssay AID623868 (Vanderbilt High Throughput Screening Facility, 2012) one finds manual score data, which are given here for 108 molecules.

This experiment in a line: non-GIRK thallium flux modulation in mGlu8 cells, confirmation, counter-screen for GIRK activator project, cell-based, HEK-293 rmGlu8, no GIRK (AID 623868).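 Also: extra codes mark interference with 3 for fluorescent and 4 for baseline rise.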 As to conditions: thallium flux fluorescence, at 10 µM, actives lie on both sides, codes: 1 enhancer, -1 blocker, 0 none, thallium stimulus containing EC20 glutamate. In general terms: The purpose of a counterscreen is to sort out artefacts and off-target activity.
Regarding `O=C(Cc1csc(Nc2nc(=S)[nH]c3ccccc23)n1)NCc1ccccc1Cl`, the manual score was 0.

As to `CC1=NN(/C(=N\c2nnc(C)s2)Nc2ccccc2)[C@H](c2cccc3ccccc23)S1`, the manual score is 1.5.

For the molecule `CCOc1ccccc1NC(=O)CSc1nnc(-c2ccccn2)n1Cc1ccco1`, the manual score is -1 (active).

In the case of `Cc1cccc(OCC(=O)Nc2ccccc2N2CCN(C(=O)C(C)C)CC2)c1C`, the manual score was -1 (active).

For the molecule `CC1CCN(c2ccc(/C=N/n3nnnc3N)cc2[N+](=O)[O-])CC1`, the manual score is 0.

Consider `O=C(CSc1nc(O)cc(=O)n1-c1ccccc1)N1CCCCC1`, for which the manual score was 2.

Regarding `Clc1ccc2[nH]c3c(NCC4CCCO4)ncnc3c2c1` (stereo not drawn), the manual score was 0.

As to `COc1cc(/C=C(/C#N)c2ccc(F)cc2)ccc1OCc1ccc(C(=O)O)o1`, the manual score is -1 (active).

Consider `C=C(C)CNC(=S)N/N=C1\CCCCc2ccccc21`, for which the manual score is 0.

On to `CC(C)c1nc(=S)n(-c2ccccc2)[nH]1`, for which the manual score is 1 (active).

Consider `CCOC(=S)NC(=O)c1sc2ccccc2c1Cl`, for which the manual score was 1 (active).

With `Oc1oc(-c2cccc3ccccc23)nc1/C=N/c1nccs1`, the manual score is 1 (active).

Take `CCOc1cc(C(=O)NCc2ccncc2)cc(OCC)c1OCC`: the manual score is 0.

As to `O=C(NC(=S)Nc1cccc(Cl)c1N1CCCCC1)c1ccco1`, the manual score is 1 (active).

For the molecule `O=C(COc1ccccc1Cl)NC(=S)N1CCc2ccccc21`, the manual score was 1 (active).

Turning to `CC(NC(=O)C1CC=CCC1C(=O)O)C1CC2CCC1C2` (stereo not drawn), the manual score is 0.

For the molecule `Cc1cccc(N2CCN(C(=O)c3ccc(Cl)c(S(=O)(=O)N4CCc5ccccc5C4)c3)CC2)c1C`, the manual score was 0.

Take `Cc1[nH]n(-c2ccccc2)c(=O)c1/C=N/c1ccccn1`: the manual score was 1 (active).

For `CCOC(=O)Cc1csc(NC(=S)NC(=O)C(C)(C)C)n1`, the manual score was 1 (active).

Regarding `Cn1cc(S(=O)(=O)Nc2ccc(F)cc2F)c(=O)n(C)c1=O`, the manual score is 0.

As for `O/N=C/c1cc(Cl)ccc1OCc1cccc2ccccc12`, the manual score was 0.

For the molecule `NS(=O)(=O)c1ccc(NC(=O)C2COc3ccccc3O2)cc1` (stereo not drawn), the manual score was 0.

As to `CCN1CCN(CCCOc2ccc(-c3ccccc3)cc2)CC1`, the manual score was 0.

For the molecule `O=C(Cc1ccccc1)Nc1nc(-c2cccs2)cs1`, the manual score is 0.

As to `Fc1ccc(NC(=S)N/N=C/c2cccc(Br)c2)c(F)c1`, the manual score was 1 (active).

Consider `COc1ccc(OCC(=O)NNC(=O)C(=O)Nc2ccc(C)cc2)cc1`, for which the manual score is 1 (active).

Consider `COc1ccc(C(=O)NNC(=S)NC(=O)c2ccco2)cc1`, for which the manual score was 1 (active).

Turning to `CC(C)(C)c1nn(-c2ccccc2)c2[nH]c(=O)c(CNCc3ccc4c(c3)OCO4)cc12`, the manual score was -1 (active).

In the case of `COc1ccc(NC(=S)Nc2ccc(OCc3ccccc3)cc2)cc1OC`, the manual score was 0.

As to `O=C(CNC1CCCCCC1)Nc1ccc(N2CCCC2)cc1`, the manual score is 0.

For the molecule `NC(=O)c1ccc(Cc2ncc(C(F)(F)F)cc2Cl)s1`, the manual score was 0.

Regarding `COc1ccc2nc(N=Nc3ccc(O)c4ccccc34)sc2c1`, the manual score was 0.

Turning to `O=C1/C(=C\c2ccccn2)SC(=S)N1Nc1ncc(C(F)(F)F)cc1Cl`, the manual score is 0.

As to `COc1cc2c(cc1NC(=O)COc1ccccc1OC)oc1ccccc12`, the manual score is 0.

In the case of `CN(C)S(=O)(=O)c1cccc(NC(=S)Nc2ccc(Cl)cc2Cl)c1`, the manual score is 1 (active).

Regarding `N=c1c2c(-c3ccccc3)c(-c3ccccc3)n(Cc3ccccc3)c2ncn1CCCO`, the manual score is 0.

For `Cc1ccc(C2CC2C(=O)NNC(=S)Nc2cccc(C)c2)cc1` (stereo not drawn), the manual score is 1 (active).

As to `COc1ccc(C(C)n2c(C)c3c(C)nnc(C)c3c2C)cc1` (stereo not drawn), the manual score was 0.

As for `CC(C)N(C(=O)CSc1ncnc2sc(-c3ccccc3)cc12)C(C)C`, the manual score was 1 (active).

Regarding `Cc1ccccc1C(=O)NC(=S)Nc1ccc(Oc2ccc(Cl)cc2)cc1`, the manual score is 0.

`CC(c1ccccc1)n1c(SCC(=O)N2CC(=O)Nc3ccccc32)nc2ccccc2c1=O` (stereo not drawn): the manual score is 0.

For `COC(=O)c1ccc(N2C(=O)CC(Sc3n[nH]c(C)n3)C2=O)cc1` (stereo not drawn), the manual score was 0.

For `COc1ccc(NC(=O)CSc2nnc(-c3ccccn3)n2Cc2ccco2)cc1OC`, the manual score is 0.

For the molecule `O=C(c1cccc(F)c1)N1CCN(Cc2ccco2)CC1`, the manual score was 0.

`Cc1cc(N2CCN(c3ccccc3)CC2)nc(NCc2ccccc2)n1`: the manual score was 0.

Regarding `Cc1sc2ncnc(N(C)Cc3cccs3)c2c1C`, the manual score was -1 (active).

For `Cc1ccc(CSc2ncnc3c2cnn3-c2ccc(C)cc2)cc1`, the manual score is 1 (active).

`CCn1c(SCc2ccc(Cl)cc2)nnc1-c1ccccc1`: the manual score was 0.

As to `CC(c1ccc(F)cc1)n1c(-c2ccc3ccccc3n2)n[nH]c1=S` (stereo not drawn), the manual score was 1 (active).

Take `CCNS(=O)(=O)c1cc(S(C)(=O)=O)ccc1Cl`: the manual score was 0.

For the molecule `CCn1c(N)c(C(=O)NCc2ccco2)sc1=S`, the manual score is 0.

In the case of `CCC1(c2ccc(Cl)cc2)NC(=S)N(c2ccccc2)N1` (stereo not drawn), the manual score is 1 (active).

With `Clc1ccc(CSc2ncn(-c3ccccc3)n2)cc1`, the manual score was 0.

Consider `COc1ccc(CN2CCNC(=O)C2CC(=O)O)cc1OC` (stereo not drawn), for which the manual score was 0.

Consider `CCOC(=O)c1ccccc1NC(=O)CSc1nnc(COc2ccccc2C)n1C`, for which the manual score was -1 (active).

With `Cc1ccc(NC2CC(=O)N(CCc3ccccc3)C2=O)cc1` (stereo not drawn), the manual score is 0.

Regarding `COc1ccc(Cn2nnnc2C(c2ccccc2Cl)N2CCN(C3CCCC3)CC2)cc1` (stereo not drawn), the manual score was 0.

For the molecule `COc1ccc(OCCCN2CCCCCC2)cc1`, the manual score is 0.

For the molecule `COc1ccc(C(=O)NC(=S)N2CCC(C)CC2)cc1`, the manual score is 1 (active).

`O=C(N/N=C/c1c(Cl)cccc1Cl)c1cccc(F)c1`: the manual score was 0.

Take `O=C(N/N=C(\c1ccccc1)c1cccnc1)C(O)(c1ccccc1)c1ccccc1`: the manual score is -1 (active).

In the case of `Cc1occc1C(=O)Nc1cccc(C(F)(F)F)c1`, the manual score was 0.

Regarding `CN(C)C(=O)CSc1cccc2cccnc12`, the manual score was 0.

With `COC(=O)c1cc(NC(=O)c2ccoc2C)cc(C(=O)OC)c1`, the manual score was 0.

Turning to `CC(C)Cc1nnc(NC(=O)CSc2nc(=O)cc(N)n2-c2ccccc2)s1`, the manual score is 0.

Take `O=C(NC(=S)Nc1ccc(N2CCCCC2)cc1)c1cccs1`: the manual score was 1 (active).

For `N#CCSc1nc2ccc(N3CCOCC3)cc2c(=O)n1CCc1ccccc1`, the manual score is 0.

Consider `CCOC(=O)c1ccccc1NC(=O)CSc1nnc(Cc2cccn2C)n1-c1ccc(F)cc1`, for which the manual score is 0.

Regarding `S=C(NCc1ccco1)Nc1ccc(Cl)c(Cl)c1`, the manual score is 0.

`CCOc1ccc(-c2cc(C)n3nc(C(N)=O)cc3n2)cc1`: the manual score is 0.

With `Cn1cccc1CNC1CCCC1`, the manual score was 0.

As to `COc1ccccc1OCC(=O)Nc1sc2c(c1C(=O)NCC1CCCO1)CCC2` (stereo not drawn), the manual score is 0.

Turning to `CCc1nc(SCC(=O)N2CC(=O)Nc3ccccc32)c2c(C)c(C)sc2n1`, the manual score was 1 (active).

Turning to `Cc1ccc(C)c(NC(=S)NNC(=O)c2csc(C(C)C)c2)c1`, the manual score was 1 (active).

For the molecule `CSC(=O)NC12CC3CC(CC(C)(C3)C1)C2`, the manual score was 0.

Take `O=C(CSCc1ccccc1)N=Nc1c(O)[nH]c2ccccc12`: the manual score is 1 (active).

With `COc1cc(NC(=O)CSCc2cnn(-c3ccccc3)c2-n2cccc2)cc(OC)c1`, the manual score was 0.

Regarding `Cc1ccccc1C(=O)Nc1ccc2nc3n(c(=O)c2c1)CCC3`, the manual score was 0.

As to `Fc1ccc(/C=N/n2c(-c3cccs3)n[nH]c2=S)cc1`, the manual score is 1 (active).

As to `O=C(NC(=S)N1CCN(Cc2ccc3c(c2)OCO3)CC1)c1ccc(Cl)cc1`, the manual score is 1 (active).

In the case of `O=c1c2cc(F)ccc2[nH]c(=S)n1CCCN1CCOCC1`, the manual score is 0.

`CN=c1scc(-c2cccs2)n1/N=C/c1ccc(O)c(O)c1O`: the manual score is 0.

For the molecule `COc1cc(C)ccc1OCCOc1cc(C)ccc1Cl`, the manual score is 0.

With `CCCCOc1cccc(OCCCC)c1C(=O)Nc1cc(C)on1`, the manual score was 0.

For the molecule `CCOC(=O)CSc1cc(CSc2ccccc2)nc(-c2ccccc2)n1`, the manual score is 0.

Consider `CCOc1ccccc1N1CCN(C(=O)c2cc3c(s2)CCC3)CC1`, for which the manual score is -1 (active).

Turning to `S=C(Nc1ccc(Cl)cc1)c1nc2ccccc2[nH]1`, the manual score is 1 (active).

Regarding `Cc1ccc(-n2nc(-c3cccs3)cc2C(=O)NCC2CCCO2)c(C)c1` (stereo not drawn), the manual score is -0.5.

In the case of `COc1cccc(NC(=O)CSc2nc(N)cc(N)n2)c1`, the manual score is 0.

With `O=C(C1CCCN1S(=O)(=O)c1cccc2cccnc12)N1CCn2c1nc1ccccc12` (stereo not drawn), the manual score was 0.

With `O=P(CCCCCCCCCP(=O)(c1ccccc1)c1ccccc1)(c1ccccc1)c1ccccc1`, the manual score was -0.5.

For the molecule `CC(Cc1cccs1)NC(=O)Nc1ccc(Cl)cc1` (stereo not drawn), the manual score was 0.

As for `O=C(NC(=S)Nc1ccc2c(c1)OCO2)c1ccccc1`, the manual score is 1 (active).

For the molecule `CCN(CC)c1ccc2cc(-c3nc4ccccc4[nH]3)c(=O)oc2c1`, the manual score is 3.

As for `CCN(CC)C(=O)CN(c1ccc2c(c1)OCO2)S(C)(=O)=O`, the manual score was 0.

For the molecule `Cc1sccc1C1C(C#N)=C(N)SC(N)=C1C#N`, the manual score is -1 (active).

With `Cc1nn2c(NCCCN(C)C)c3c(nc2c1-c1ccccc1)CCC3`, the manual score is 0.

On to `COc1ccccc1NC(=O)COc1ccc(C(F)(F)F)cc1[N+](=O)[O-]`, for which the manual score was 0.

Turning to `CNC(=S)N=Nc1c(O)[nH]c2ccc(C(C)C)cc12`, the manual score is 1 (active).

`COc1ccc2occ(C(=O)c3ccc(N=C(C)N(C)C)cc3)c2c1`: the manual score is 0.

On to `CCOC(=O)C1=C(C)NC2=C(C(=O)C(C(=O)OCC)C(c3cccc(OC)c3)C2)C1c1ccccn1` (stereo not drawn), for which the manual score was -0.5.

On to `CCC(=O)Nc1nc2ccc3nc(C)sc3c2s1`, for which the manual score was 0.

As for `O=C(NCCCCNC(=O)c1cccnc1)c1cccnc1`, the manual score is 0.

For the molecule `Cc1ccc(NC(=S)c2nc3ccccc3[nH]2)c(C)c1`, the manual score is 1 (active).

Turning to `Cc1ccc(-c2cnc(NC(=O)CCC(=O)N3CCCCC3)n2C)cc1`, the manual score is 0.

`COc1ccccc1OCC(O)Cn1c(=N)n(Cc2ccccc2)c2ccccc21` (stereo not drawn): the manual score is 0.

Turning to `O=C(C1CCCN(Cc2cccs2)C1)N1CCCCCC1` (stereo not drawn), the manual score was 0.

Regarding `COCCNC(=O)CCCCCn1c(=S)[nH]c2ccccc2c1=O`, the manual score is 0.
